Source: paper PMC4336329 (PLoS ONE, 2015)
About 14,000 (4.5%) of roughly 310,000 compounds showed an effect of 50% or more. The effect is printed as a negative number. What follows is part of a selection rich in strong results, with near analogues and random picks from the rest.

What follows are compounds tested against human ether-à-go-go-related gene (hERG) potassium channel (human, UniProt Q12809) (assay: primary screen, population patch clamp on CHO cells stably expressing hERG; higher = less effect of the substance).
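Further: peak tail current of the secondary pulse compared with the same well before compound.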

human ether-à-go-go-related gene (hERG) potassium channel, sequence (Q12809 whole entry, looked up): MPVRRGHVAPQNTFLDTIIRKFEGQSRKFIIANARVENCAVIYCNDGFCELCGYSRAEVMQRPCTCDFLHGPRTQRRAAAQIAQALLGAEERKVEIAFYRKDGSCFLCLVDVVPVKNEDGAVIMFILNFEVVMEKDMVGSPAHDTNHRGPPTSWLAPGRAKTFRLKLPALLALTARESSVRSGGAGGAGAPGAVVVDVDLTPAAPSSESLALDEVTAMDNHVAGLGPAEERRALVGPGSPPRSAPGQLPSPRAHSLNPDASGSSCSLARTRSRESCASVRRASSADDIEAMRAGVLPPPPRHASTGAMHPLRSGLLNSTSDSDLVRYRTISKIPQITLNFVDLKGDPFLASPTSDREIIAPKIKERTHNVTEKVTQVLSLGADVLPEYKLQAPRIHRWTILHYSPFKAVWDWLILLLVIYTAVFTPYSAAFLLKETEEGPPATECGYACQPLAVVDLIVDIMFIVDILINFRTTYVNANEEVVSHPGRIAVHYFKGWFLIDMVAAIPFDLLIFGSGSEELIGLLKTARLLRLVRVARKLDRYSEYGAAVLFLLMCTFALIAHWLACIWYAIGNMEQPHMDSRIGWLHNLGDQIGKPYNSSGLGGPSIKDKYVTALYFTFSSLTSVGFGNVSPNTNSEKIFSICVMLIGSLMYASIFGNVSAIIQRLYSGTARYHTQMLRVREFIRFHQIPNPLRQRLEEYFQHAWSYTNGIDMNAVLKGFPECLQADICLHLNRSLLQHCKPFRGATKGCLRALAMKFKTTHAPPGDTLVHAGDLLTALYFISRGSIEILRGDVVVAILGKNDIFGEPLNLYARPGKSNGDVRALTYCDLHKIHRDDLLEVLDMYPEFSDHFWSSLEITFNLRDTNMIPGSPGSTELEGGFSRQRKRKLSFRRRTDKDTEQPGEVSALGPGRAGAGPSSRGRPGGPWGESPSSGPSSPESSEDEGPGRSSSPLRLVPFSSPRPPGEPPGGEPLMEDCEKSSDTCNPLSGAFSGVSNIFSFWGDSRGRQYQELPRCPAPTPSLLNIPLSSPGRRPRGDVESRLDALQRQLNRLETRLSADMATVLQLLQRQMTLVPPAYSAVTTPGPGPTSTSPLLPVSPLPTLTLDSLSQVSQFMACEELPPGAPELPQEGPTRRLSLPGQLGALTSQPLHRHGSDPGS

Compound	hERG current change (%, negative = inhibition) at 10uM
O=C(/C=C/c1cccs1)c1ccc(Br)cc1	7.19%
O=C1CC2(CCN(C(=O)c3cccc(Br)c3)CC2)Oc2ccccc21	-85.5%
O=C1C=C(O)C(n2cncn2)C(c2ccc3c(c2)OCO3)C1 (stereo not drawn)	17.1%
Cn1c(SCC(=O)NC2CC2)nnc1-c1ccco1	9.16%
OCCC1CN(C/C=C/c2ccco2)CCN1Cc1ccccc1 (stereo not drawn)	-8.57%
Cn1cc(Br)c(C(=O)NC2CCCCCC2)n1	2.74%
O=C(NC1CC(=O)N(c2ccc(Cl)cc2)C1)N1CCN(C(=O)c2ccco2)CC1 (stereo not drawn)	-91.6%
CN1CCN(C(CNS(=O)(=O)c2ccc(F)cc2)c2cccnc2)CC1 (stereo not drawn)	-7.43%
CC(C)CNS(=O)(=O)c1ccc(CCC(=O)N2CCN(Cc3ccc4c(c3)OCO4)CC2)cc1	-54.4%
O=C(Nc1cccc(F)c1)c1cccc2c1C(=O)N(C1CCCCC1)C2	12.2%
COc1cc(OC)cc(C(=O)NNC(=O)Cc2ccc(OC)c(S(=O)(=O)N3CCOCC3)c2)c1	-1.89%
CCOC(=O)c1ccc(NC(=O)C2C3C=CC(C3)C2C(=O)O)cc1 (stereo not drawn)	4.67%
CC(C)(C)c1cc(NCCCn2ccnc2)n2ncc(-c3ccc(Cl)cc3)c2n1	12.1%
COc1ccc(Nc2nc3[nH]c(=O)cc(O)c3s2)cc1	14.2%
C/C(=N\NC(=O)CCc1ccccc1)c1ccc(Br)cc1	11%
CCOC(=O)c1sc(NC(=O)c2ccc(S(=O)(=O)N3CCOCC3)cc2)nc1-c1ccccc1	-27.6%
CC(=O)Nc1sc(NC(=O)c2ccccc2)nc1-c1cccs1	0.00438%
Cc1ccc2nc(C)c(CN3CCN(c4ccc([N+](=O)[O-])cc4Cl)CC3)n2c1	-69.3%
COc1ccccc1CCC(=O)Nc1cc(S(=O)(=O)N2CCCCC2)ccc1N1CCN(C)CC1	-26.5%
Cc1ccc(Cn2nnc3c(=O)n(CC(=O)c4ccccc4)cnc32)cc1	-0.591%
O=C(CN1CCN(c2ccccc2F)CC1)c1ccc(O)cc1O	14.2%

Compound	hERG current change (%, negative = inhibition) at 10uM
CCOC(=O)c1cc(-c2cccnc2)nn1-c1ccccc1	9.52%
CCC1=NN(C(=O)Cc2ccc([N+](=O)[O-])cc2)C(O)(c2ccncc2)C1 (stereo not drawn)	-11.9%
Cc1ccc(NC(=O)COc2ccc(S(=O)(=O)N3CCOCC3)cc2)cc1	7.98%
COc1ccc(C(=O)C2CCCN(Cc3cn[nH]c3-c3ccc(F)cc3)C2)cc1OC (stereo not drawn)	-66.5%
O=C(N/N=C/c1cccs1)c1ccco1	11.8%
COc1ccc(N2CCN(C3CC(=O)N(c4ccc5c(c4)OCCO5)C3=O)CC2)cc1 (stereo not drawn)	-2.06%
CC(C)Nc1nc(NC(C)C)nc(OCCOC(=O)Nc2ccccc2)n1	-24.5%
O=C(Cn1cccc1C(=O)c1ccccc1)NCCN1CCCCCC1	-35.3%
COc1cccc(-n2c(SCC(=O)NC3CCCC3)nnc2-c2ccco2)c1	-73.7%
O=C(CN(CCc1ccccc1)S(=O)(=O)c1ccc(Cl)cc1)N/N=C/c1ccccc1C(=O)O	14.6%
CCN(CC)S(=O)(=O)c1cc(C(=O)Nc2cc(C)[nH]n2)ccc1Cl	-10.3%
O=c1cc(CN2CCN(Cc3ccccc3)CC2)c2ccc(O)cc2o1	-76.8%
O=C(Cn1cccc1C(=O)c1ccccc1)NCCCN1CCc2ccccc2C1	-74.1%
COCCNC(=O)c1cc(S(=O)(=O)N2CCCCC2)ccc1N1CCOCC1	1.23%
COc1ccc(NC(=O)n2ncc3cc(Cl)ccc32)cc1OC	21.3%
COc1ccc(CCN(Cc2cccs2)S(=O)(=O)c2ccc(S(=O)(=O)N(C)C3CCCCC3)cc2)cc1OC	2.56%
Cc1ccc2ncnc(NCCCCCC(=O)O)c2c1.Cl	17.4%
O=C(CN1CCOCC1)Nc1cccc(C(=O)Nc2cccc(C(F)(F)F)c2)c1	-40.1%
COc1ccc(OC)c(NS(=O)(=O)c2ccc(Br)s2)c1	-12.4%
COCCn1c(SCC(=O)Nc2ccc3c(c2)CCC3)nc2ccccc2c1=O	4.46%
O=c1cc(CN2CCOCC2)c2cc(Cl)ccc2o1	-0.546%
